Results: article PMC7862700, “An all-to-all approach to the identification of sequence-specific readers for epigenetic DNA modifications on cytosine”

Key:
Assay in all cases: DAPPL (digital affinity profiling via proximity ligation, sequencing); 10 mM Tris-HCl pH 7.5, 50 mM NaCl, 1 mM DTT, 4% glycerol, room temperature, 30 min; GST-TFs on glutathione beads, 16-mer random dsDNA library, 0.1% formaldehyde crosslink after washing; high values mean tight binding
FLI1 = biological target: T1, FLI1 (Homo sapiens, UniProt Q01543 1-452); conditions: protein: recombinant; tags: N-terminal GST; dsDNA, one strand shown
T1 sequence: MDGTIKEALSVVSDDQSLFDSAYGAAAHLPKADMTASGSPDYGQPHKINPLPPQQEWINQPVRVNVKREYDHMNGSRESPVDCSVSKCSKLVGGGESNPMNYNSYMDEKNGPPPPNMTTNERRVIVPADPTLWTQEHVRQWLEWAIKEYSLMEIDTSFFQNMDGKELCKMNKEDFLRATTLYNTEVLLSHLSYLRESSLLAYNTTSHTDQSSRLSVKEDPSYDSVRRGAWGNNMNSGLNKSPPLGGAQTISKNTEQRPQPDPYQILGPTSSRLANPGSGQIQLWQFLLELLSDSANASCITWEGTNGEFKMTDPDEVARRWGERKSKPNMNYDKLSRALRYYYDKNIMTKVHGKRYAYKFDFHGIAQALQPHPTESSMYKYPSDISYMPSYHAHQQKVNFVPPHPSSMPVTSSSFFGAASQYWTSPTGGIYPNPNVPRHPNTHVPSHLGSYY
Outline: (§1)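 The binding signal reported is, for every hexamer, its read frequency for a factor over its read frequency for the tag-only sample. Reads came from pools of yeast-expressed, GST-fused human transcription factors on glutathione beads, barcoded with DNA and mixed with that sample, which were incubated with 200 nmole of a random double-stranded 16-mer DNA library in Tris/NaCl/DTT/glycerol buffer at room temperature for 30 min. After washing, the pools were crosslinked with 0.1% formaldehyde, proximity-ligated with BsaI/T4 ligase for 1 h at 37 °C, PCR-amplified and sequenced on an Illumina NextSeq500.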

ELK1 = biological target: T2, ELK1 (Homo sapiens, UniProt P19419 1-428); conditions: protein: recombinant; tags: N-terminal GST; dsDNA, one strand shown
T2 sequence: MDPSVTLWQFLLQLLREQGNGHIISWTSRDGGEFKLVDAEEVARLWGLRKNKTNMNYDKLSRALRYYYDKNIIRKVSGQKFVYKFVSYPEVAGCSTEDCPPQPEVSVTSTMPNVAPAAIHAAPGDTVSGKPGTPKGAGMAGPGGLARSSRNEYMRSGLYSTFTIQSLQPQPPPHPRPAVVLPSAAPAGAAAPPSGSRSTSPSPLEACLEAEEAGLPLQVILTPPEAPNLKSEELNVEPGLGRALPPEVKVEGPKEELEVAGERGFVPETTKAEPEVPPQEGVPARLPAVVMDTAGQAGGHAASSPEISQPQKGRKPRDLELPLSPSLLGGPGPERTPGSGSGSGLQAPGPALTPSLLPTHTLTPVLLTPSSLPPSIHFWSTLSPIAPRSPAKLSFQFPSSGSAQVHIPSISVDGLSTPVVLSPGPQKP
Outline: as §1

GABPA = biological target: T3, GABPA (Homo sapiens, UniProt Q06546 1-454); conditions: protein: recombinant; tags: N-terminal GST; dsDNA, one strand shown
T3 sequence: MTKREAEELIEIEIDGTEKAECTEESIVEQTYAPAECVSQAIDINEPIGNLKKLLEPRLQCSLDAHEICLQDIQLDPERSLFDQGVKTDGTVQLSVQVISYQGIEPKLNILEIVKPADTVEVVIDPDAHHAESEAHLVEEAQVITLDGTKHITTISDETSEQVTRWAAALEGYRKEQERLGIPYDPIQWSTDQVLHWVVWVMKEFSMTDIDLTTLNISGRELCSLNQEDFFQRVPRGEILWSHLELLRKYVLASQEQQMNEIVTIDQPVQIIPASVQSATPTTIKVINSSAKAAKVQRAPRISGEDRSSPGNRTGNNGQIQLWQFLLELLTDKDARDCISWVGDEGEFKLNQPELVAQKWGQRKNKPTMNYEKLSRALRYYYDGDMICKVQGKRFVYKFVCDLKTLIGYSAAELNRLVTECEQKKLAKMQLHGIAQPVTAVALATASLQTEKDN
Outline: as §1

ERG = biological target: T4, ERG (Homo sapiens, UniProt P11308 1-479); conditions: protein: recombinant; tags: N-terminal GST; dsDNA, one strand shown
T4 sequence: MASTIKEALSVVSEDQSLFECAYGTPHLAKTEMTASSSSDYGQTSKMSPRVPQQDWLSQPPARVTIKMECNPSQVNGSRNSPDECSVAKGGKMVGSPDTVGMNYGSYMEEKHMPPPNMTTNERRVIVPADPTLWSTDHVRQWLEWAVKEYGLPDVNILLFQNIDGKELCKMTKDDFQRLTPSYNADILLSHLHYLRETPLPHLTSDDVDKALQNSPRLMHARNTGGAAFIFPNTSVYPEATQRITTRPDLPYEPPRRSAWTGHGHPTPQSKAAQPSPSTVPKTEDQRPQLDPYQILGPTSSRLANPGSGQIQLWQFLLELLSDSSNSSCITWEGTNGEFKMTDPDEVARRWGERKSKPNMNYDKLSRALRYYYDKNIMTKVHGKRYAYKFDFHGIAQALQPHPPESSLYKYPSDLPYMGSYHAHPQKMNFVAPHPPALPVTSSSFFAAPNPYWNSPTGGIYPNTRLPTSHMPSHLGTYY
Outline: as §1

ELF1 = ELF1 (Homo sapiens, UniProt P32519 1-619); conditions: protein: recombinant; tags: N-terminal GST; dsDNA, one strand shown
Outline: as §1

EHF = biological target: T5, EHF (Homo sapiens, UniProt Q9NZC4 1-300); conditions: protein: recombinant; tags: N-terminal GST; dsDNA, one strand shown
T5 sequence: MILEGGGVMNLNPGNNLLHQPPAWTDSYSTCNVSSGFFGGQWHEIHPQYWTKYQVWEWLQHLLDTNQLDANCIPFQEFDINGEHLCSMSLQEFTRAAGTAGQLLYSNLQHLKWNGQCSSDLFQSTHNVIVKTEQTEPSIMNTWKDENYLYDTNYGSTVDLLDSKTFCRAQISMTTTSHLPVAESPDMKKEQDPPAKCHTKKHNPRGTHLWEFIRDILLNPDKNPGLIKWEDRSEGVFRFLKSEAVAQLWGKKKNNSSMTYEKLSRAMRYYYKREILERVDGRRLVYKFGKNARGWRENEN
Outline: as §1

SPI1 = SPI1 (Homo sapiens, UniProt P17947 1-270); conditions: protein: recombinant; tags: N-terminal GST; dsDNA, one strand shown
Outline: as §1

SPIB = SPIB (Homo sapiens, UniProt Q01892 1-262); conditions: protein: recombinant; tags: N-terminal GST; dsDNA, one strand shown
Outline: as §1

ELK3 = biological target: T6, ELK3 (Homo sapiens, UniProt P41970 1-407); conditions: protein: recombinant; tags: N-terminal GST; dsDNA, one strand shown
T6 sequence: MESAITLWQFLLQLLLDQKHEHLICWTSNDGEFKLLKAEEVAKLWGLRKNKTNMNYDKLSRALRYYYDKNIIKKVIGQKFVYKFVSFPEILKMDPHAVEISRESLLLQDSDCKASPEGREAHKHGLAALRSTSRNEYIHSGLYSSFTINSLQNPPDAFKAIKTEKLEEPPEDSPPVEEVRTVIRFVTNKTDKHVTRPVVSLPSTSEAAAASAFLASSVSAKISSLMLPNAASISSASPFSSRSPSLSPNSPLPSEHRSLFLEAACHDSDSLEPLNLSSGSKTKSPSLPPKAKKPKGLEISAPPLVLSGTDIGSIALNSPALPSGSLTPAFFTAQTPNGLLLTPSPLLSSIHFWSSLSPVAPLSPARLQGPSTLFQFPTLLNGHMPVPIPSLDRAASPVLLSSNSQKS
Outline: as §1

ETV5 = ETV5 (Homo sapiens, UniProt P41161 1-510); conditions: protein: recombinant; tags: N-terminal GST; dsDNA, one strand shown
Outline: as §1

HSF1 = HSF1 (Homo sapiens, UniProt Q00613 1-529); conditions: protein: recombinant; tags: N-terminal GST; chain copies: 3; dsDNA, one strand shown
Outline: as §1

SPIC = biological target: T7, SPIC (Homo sapiens, UniProt Q8N5J4 1-248); conditions: protein: recombinant; tags: N-terminal GST; dsDNA, one strand shown
T7 sequence: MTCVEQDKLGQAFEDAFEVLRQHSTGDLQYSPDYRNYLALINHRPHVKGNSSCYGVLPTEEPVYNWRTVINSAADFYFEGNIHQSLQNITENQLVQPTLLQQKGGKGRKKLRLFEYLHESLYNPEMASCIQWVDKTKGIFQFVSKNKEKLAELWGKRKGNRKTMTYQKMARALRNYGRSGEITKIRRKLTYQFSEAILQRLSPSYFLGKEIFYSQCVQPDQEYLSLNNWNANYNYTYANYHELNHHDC
Outline: as §1

ELF4 = ELF4 (Homo sapiens, UniProt Q99607 1-663); conditions: protein: recombinant; tags: N-terminal GST; dsDNA, one strand shown
Outline: as §1

ELK4 = biological target: T8, ELK4 (Homo sapiens, UniProt P28324-2 1-405); conditions: protein: recombinant; tags: N-terminal GST; dsDNA, one strand shown
T8 sequence: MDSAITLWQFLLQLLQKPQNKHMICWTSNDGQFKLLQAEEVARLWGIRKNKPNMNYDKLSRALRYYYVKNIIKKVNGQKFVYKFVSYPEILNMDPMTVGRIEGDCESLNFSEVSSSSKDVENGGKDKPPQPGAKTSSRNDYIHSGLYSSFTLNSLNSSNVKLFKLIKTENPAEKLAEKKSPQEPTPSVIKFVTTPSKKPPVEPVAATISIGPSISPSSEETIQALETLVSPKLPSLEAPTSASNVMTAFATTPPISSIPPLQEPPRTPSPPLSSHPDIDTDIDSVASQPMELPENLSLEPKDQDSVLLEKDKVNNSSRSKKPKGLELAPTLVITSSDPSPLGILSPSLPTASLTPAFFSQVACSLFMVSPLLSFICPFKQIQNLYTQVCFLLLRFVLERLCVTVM
Outline: as §1

ETV2 = biological target: T9, ETV2 (Homo sapiens, UniProt O00321 1-342); conditions: protein: recombinant; tags: N-terminal GST; dsDNA, one strand shown
T9 sequence: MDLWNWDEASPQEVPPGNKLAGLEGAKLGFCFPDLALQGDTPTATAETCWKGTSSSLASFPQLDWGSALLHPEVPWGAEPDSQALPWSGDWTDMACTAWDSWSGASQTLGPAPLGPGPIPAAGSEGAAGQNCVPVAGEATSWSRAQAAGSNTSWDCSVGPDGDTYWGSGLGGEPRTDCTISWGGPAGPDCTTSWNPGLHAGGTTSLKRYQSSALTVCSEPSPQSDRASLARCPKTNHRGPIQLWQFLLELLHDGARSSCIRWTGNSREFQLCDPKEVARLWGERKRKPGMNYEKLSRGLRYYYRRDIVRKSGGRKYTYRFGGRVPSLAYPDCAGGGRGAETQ
Outline: as §1

ELF3 = biological target: T10, ELF3 (Homo sapiens, UniProt P78545 1-371); conditions: protein: recombinant; tags: N-terminal GST; dsDNA, one strand shown
T10 sequence: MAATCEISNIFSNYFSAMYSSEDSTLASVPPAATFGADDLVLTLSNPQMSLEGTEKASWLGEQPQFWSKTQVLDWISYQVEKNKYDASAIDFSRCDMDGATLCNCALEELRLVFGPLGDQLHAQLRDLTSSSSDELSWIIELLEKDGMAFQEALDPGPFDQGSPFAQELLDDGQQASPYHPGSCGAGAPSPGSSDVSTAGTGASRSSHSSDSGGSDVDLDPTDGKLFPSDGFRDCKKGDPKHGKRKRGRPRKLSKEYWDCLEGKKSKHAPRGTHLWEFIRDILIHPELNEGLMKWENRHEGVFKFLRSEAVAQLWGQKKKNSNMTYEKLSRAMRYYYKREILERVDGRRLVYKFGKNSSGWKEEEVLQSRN
Outline: as §1

ETV1 = ETV1 (Homo sapiens, UniProt P50549 1-477); conditions: protein: recombinant; tags: N-terminal GST; dsDNA, one strand shown
Outline: as §1

Sequence of HSF1 (Q00613 whole entry): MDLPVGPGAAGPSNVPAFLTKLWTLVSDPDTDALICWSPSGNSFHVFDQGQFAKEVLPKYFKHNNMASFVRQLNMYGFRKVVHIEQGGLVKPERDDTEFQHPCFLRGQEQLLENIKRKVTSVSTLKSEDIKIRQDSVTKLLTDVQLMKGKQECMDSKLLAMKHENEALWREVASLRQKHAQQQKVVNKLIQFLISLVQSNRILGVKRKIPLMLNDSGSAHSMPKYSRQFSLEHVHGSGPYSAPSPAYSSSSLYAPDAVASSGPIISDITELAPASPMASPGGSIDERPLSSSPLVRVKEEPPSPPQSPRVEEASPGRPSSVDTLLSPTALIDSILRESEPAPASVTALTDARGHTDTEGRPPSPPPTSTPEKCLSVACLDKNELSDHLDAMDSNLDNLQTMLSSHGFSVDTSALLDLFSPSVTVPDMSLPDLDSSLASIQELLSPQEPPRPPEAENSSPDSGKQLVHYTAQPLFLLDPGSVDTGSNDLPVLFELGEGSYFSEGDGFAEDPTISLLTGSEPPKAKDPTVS
Sequence of ELF1 (P32519 whole entry): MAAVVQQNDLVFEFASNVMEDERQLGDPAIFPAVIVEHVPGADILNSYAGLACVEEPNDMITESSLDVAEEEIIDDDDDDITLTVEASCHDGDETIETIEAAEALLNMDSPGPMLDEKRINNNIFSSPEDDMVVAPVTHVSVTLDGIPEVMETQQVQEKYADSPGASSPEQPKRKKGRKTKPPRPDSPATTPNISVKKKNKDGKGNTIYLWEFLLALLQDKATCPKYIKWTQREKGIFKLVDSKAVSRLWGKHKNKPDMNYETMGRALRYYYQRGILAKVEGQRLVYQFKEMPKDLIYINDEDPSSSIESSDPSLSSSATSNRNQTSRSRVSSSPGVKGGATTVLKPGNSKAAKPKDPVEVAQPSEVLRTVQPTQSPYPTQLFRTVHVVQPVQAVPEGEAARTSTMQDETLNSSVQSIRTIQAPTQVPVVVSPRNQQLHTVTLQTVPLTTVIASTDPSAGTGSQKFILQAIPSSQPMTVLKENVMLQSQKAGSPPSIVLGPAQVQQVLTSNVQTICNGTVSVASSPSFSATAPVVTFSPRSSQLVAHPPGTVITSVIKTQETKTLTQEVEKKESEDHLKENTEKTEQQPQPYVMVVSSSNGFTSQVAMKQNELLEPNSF
Sequence of SPIB (Q01892 whole entry): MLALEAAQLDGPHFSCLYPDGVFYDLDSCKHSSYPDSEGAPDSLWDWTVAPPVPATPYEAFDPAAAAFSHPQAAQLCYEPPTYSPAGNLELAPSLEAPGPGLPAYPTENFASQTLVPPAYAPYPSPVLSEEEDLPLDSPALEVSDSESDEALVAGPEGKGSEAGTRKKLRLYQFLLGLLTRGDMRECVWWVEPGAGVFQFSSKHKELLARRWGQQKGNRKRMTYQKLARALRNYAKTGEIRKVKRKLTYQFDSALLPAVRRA
Sequence of ETV5 (P41161 whole entry): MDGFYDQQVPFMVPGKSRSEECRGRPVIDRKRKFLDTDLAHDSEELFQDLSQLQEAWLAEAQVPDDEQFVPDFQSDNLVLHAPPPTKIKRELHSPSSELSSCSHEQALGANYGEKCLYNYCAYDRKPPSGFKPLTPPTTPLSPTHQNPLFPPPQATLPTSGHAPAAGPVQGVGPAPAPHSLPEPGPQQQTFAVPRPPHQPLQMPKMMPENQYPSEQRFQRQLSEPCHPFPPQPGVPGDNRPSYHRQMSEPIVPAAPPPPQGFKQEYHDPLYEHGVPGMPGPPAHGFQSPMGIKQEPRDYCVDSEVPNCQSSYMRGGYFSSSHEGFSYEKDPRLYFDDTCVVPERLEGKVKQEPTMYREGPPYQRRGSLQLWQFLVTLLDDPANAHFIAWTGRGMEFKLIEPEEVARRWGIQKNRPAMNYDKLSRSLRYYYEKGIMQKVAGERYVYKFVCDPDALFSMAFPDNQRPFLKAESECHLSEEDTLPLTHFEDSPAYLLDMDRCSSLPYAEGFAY
Sequence of ETV1 (P50549 whole entry): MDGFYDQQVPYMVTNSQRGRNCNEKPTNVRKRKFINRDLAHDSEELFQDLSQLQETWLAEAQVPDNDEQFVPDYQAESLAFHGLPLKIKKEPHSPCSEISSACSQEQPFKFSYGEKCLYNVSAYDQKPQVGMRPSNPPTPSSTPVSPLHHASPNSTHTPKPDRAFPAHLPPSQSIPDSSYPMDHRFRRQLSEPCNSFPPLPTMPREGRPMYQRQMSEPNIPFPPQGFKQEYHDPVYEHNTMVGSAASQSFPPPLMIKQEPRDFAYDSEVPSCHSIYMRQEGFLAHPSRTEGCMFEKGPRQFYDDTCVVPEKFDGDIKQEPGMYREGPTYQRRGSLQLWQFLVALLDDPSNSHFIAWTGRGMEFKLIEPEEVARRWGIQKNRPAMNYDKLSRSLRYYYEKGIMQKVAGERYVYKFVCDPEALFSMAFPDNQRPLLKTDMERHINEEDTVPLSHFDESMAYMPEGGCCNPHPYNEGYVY
Sequence of ELF4 (Q99607 whole entry): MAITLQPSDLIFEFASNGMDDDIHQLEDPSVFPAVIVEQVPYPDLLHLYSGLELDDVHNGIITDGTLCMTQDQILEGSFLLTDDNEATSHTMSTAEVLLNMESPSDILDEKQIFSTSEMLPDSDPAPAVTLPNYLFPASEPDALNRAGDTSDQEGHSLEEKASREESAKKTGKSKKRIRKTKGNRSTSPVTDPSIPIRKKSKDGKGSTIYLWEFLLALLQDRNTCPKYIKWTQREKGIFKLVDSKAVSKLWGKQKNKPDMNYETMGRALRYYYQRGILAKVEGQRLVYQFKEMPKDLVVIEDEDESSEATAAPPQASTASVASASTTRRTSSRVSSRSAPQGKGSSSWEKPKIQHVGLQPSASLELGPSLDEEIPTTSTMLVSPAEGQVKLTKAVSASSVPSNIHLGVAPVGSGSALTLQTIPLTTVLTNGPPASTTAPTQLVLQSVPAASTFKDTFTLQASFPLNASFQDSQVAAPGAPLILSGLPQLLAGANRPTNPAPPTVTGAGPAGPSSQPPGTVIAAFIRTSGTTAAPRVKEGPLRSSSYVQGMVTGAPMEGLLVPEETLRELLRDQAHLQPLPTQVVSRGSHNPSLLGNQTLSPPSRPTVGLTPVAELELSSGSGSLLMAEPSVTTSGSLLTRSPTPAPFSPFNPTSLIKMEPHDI

Sequence: TCCACG
- binding signal (FLI1): 1.09 fold enrichment (6-mer frequency, TF over GST control)
- binding signal (ELK1): 1.08 fold enrichment (6-mer frequency, TF over GST control)
- binding signal (GABPA): 1.2 fold enrichment (6-mer frequency, TF over GST control)
- binding signal (ERG): 1.09 fold enrichment (6-mer frequency, TF over GST control)
- binding signal (ELF1): 1.09 fold enrichment (6-mer frequency, TF over GST control)
- binding signal (EHF): 1.06 fold enrichment (6-mer frequency, TF over GST control)
- binding signal (SPI1): 1.06 fold enrichment (6-mer frequency, TF over GST control)
- binding signal (SPIB): 1.11 fold enrichment (6-mer frequency, TF over GST control)
- binding signal (ELK3): 1.14 fold enrichment (6-mer frequency, TF over GST control)
- binding signal (ETV5): 1.04 fold enrichment (6-mer frequency, TF over GST control)
- binding signal (HSF1): 1.15 fold enrichment (6-mer frequency, TF over GST control)
- binding signal (SPIC): 1.15 fold enrichment (6-mer frequency, TF over GST control)
- binding signal (ELF4): 1.13 fold enrichment (6-mer frequency, TF over GST control)
- binding signal (ELK4): 1.13 fold enrichment (6-mer frequency, TF over GST control)
- binding signal (ETV2): 1.3 fold enrichment (6-mer frequency, TF over GST control)
- binding signal (ELF3): 1.02 fold enrichment (6-mer frequency, TF over GST control)
- binding signal (ETV1): 1.08 fold enrichment (6-mer frequency, TF over GST control)
